From PubChem BioAssay
RORg inh: qHTS for inhibitors of ROR gamma transcriptional activity; Nuclear receptor ROR-gamma (Mus musculus), P51450; Drosophila S2 Gal4-RORgamma UAS-luciferase reporter, 20 h; Potency, µM (highest dose often 53.6 µM), for the others: at the highest dose activity change, negative = inhibition, most hits filed as inhibitors; hit rate 5.4% among 310,000; AID 2551, 2010; also: potency is read from the fitted curve at half-maximal effect; nearly all actives have a fitted effect of over 60% in size
Target sequence (P51450 whole entry, looked up, the tested form may be a part): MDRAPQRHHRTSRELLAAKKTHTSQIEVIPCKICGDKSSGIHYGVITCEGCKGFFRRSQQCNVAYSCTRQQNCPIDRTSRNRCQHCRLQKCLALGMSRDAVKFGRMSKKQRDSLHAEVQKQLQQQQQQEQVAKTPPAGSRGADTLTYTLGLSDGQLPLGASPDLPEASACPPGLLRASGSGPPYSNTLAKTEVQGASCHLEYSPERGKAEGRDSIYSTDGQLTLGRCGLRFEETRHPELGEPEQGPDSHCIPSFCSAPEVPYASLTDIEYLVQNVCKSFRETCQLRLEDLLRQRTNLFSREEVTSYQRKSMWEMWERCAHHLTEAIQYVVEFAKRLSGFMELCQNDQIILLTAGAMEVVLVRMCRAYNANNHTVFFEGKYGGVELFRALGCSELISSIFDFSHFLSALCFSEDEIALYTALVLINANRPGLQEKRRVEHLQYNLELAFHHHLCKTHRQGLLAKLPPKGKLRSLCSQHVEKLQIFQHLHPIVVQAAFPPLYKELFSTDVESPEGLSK
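Schneider cells (Drosophila), stable Gal4 DBD–ROR gamma + UAS-luc; 1 hr cmpd preincubation; Cu2+ induction 700 uM final; 20 hr ambient; luminescence.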
TDP1 cell CPT: qHTS for Inhibitors of human tyrosyl-DNA phosphodiesterase 1 (TDP1): qHTS in cells in presence of CPT. chicken DT40 Tdp1-/-;hTDP1 cells + 20 nM CPT, ATP luminescence, 48 h. Potency, µM (doses to about 46.2 µM), inactives show at the top dose activity change, negative = growth inhibition, usual class: inhibitors. hit rate 12% among 420,000; also: potency is read from the fitted curve at half-maximal effect; nearly all actives have a fitted effect of over 55% in size
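Chicken DT40 Tdp1-/- cells complemented with human TDP1, 400 cells/well, exposed to compounds plus 20 nM camptothecin for at least 48 h at 37 C; viability read as ATP content by CellTiter-Glo luminescence.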
IL1B secr inh: qHTS for Inhibitors of Inflammasome Signaling: IL-1-beta AlphaLISA Primary Screen | activity change, % at 57.5 µM | AID 743279, 2014 | THP-1 LPS/ATP IL-1B secretion, AlphaLISA, 16 h; active compounds read low | hit rate 4.7% among 360,000; in the data active = activity change below about -50%; inconclusive = mostly about -30% to -49%
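Secreted IL-1B measured by AlphaLISA bead assay after 16 h compound exposure of THP-1 cells; compounds (final up to 57.5 uM) added 1 h before LPS (250 ng/mL) and ATP (1.25 mM) stimulation; lower signal means less secretion.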
VP16 counter: VP16 counterscreen qHTS for inhibitors of ROR gamma transcriptional activity. Drosophila S2 Gal4-VP16 UAS-luciferase, luminescence, 20 h. AID 2546, 2010. hit rate 3.5% among 310,000. Potency, µM (doses to about 53.6 µM), inactives show top-dose activity, negative = inhibition, usual class: inhibitors;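 also: Gal4-VP16 expression switched on by copper sulfate through the metallothionein promoter; potency is read from the fitted curve at half-maximal effect; nearly all actives have a fitted effect of over 50% in size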
LDHA inh: qHTS assay for inhibitors of human lactate dehydrogenase; purified LDHA, NADH/diaphorase-resazurin fluorescence; active compounds read low; activity change, % (values are at about 110 or 230 µM); hit rate 0.15% among 480,000; in the data active = activity change below about -30%; inconclusive = mostly about -25% to -30%;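 also: plate controls were DMSO wells for no effect and wells without enzyme for full effect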
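Human LDH5 (2 nM) was incubated with 0.06 mM NADH and 0.2 mM pyruvate for 5 min at room temperature in Tris pH 7.4. Remaining NADH was coupled through diaphorase/resazurin, and resorufin fluorescence was read at 0 and 20 min.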
TDP1 cell noCPT: qHTS for Inhibitors of human tyrosyl-DNA phosphodiesterase 1 (TDP1): qHTS in cells in absence of CPT | DT40 Tdp1-/- hTDP1 cells, no CPT, ATP luminescence, 48 h | Potency, µM (titrated, usually from 46.2 µM), for inactives: at the highest dose activity change, negative = growth inhibition, actives largely listed as inhibitors | hit rate 15% among 420,000; also: potency is read from the fitted curve at half-maximal effect; nearly all actives have a fitted effect of over 55% in size
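No-CPT arm: Tdp1-/-;hTDP1 DT40 cells (400/well) plus compounds, incubated ≥48 hr at 37 °C. Readout CellTiter-Glo luminescence.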
An asterisk follows results filed as active; ? = inconclusive; nt = no result given; [ ] = remark or other dose. An excerpt weighted towards active compounds, which were near 18% of everything screened. Unless noted, calls follow the shape of the dose curve; as a rule, active = well fitted curve in the direction sought with a large enough effect; inconclusive = small, poorly fitted or top-dose-only effect, or another doubt; inactive = no such curve, though single readings can be large; an effect the other way counts as inactive or inconclusive. Unless noted, % is scaled to controls: 0 for no effect and ±100 for the full control effect.

SMILES	RORg inh	TDP1 cell CPT	IL1B secr inh	VP16 counter	LDHA inh	TDP1 cell noCPT
CCCCCCCCN1[C@@H](CC(C)=O)c2ccc(/C=C/C(C)=O)cc2S1(=O)=O	nt	3.98µM*	nt	nt	nt	5.62µM*
CC(CNC(=O)c1ccc(CSc2nc3ccncc3n2Cc2cccc(F)c2)cc1)c1ccccc1 (stereo not drawn)	nt	23.1µM*	nt	nt	-0.9	?
COc1ccc(NC(=O)CCc2c(C)c3ccc(OC)c(C)c3oc2=O)c(OC)c1	nt	nt	nt	nt	-0.1	nt
CCOCc1nc(N)nc(N)c1-c1cccc(Cl)c1	nt	8.2µM*	11.5	nt	-5.1	7.31µM*
Cc1ccc(-c2c3c(=O)n(C)c(=O)n(C)c3c3c(-c4cccc(C)c4)nc4ccccc4n23)cc1	nt	?	nt	nt	1.6	?
N#Cc1ccc(Cl)cc1NC(=S)NCCc1ccccc1	nt	nt	nt	nt	0.9	nt
COc1cc(NC(=O)c2cc(-c3cccnc3)nc3ccc(Br)cc23)cc(OC)c1	?	?	7.8	-27.1%	-0.2	20.6µM*
O=C(Nc1nnc(-c2ccc(Cl)cc2)o1)Nc1ccccc1F	-21.2%	-16.4%	-9.3	-0.7%	0.3	-27.5%
CC(NC(=O)CSc1nnnn1-c1ccc(O)cc1)c1ccc2c(c1)OCCO2 (stereo not drawn)	nt	nt	nt	nt	-5.7	nt
CSCCC(c1nnnn1-c1c(C)cccc1C)N1CCN(C/C=C/c2ccccc2)CC1 (stereo not drawn)	nt	?	-59.3*	nt	-2.4	18.4µM*
CC1CCN(C2(O)C(=O)Nc3ccc([N+](=O)[O-])cc32)CC1 (stereo not drawn)	-7.1%	-10.4%	1.4	-5.6%	8.1	-24.1%
Cc1ccccc1C(=O)Nc1sc2c(c1C(=O)N1CCCCC1)CCC(C(C)(C)C)C2 (stereo not drawn)	nt	-14.6%	nt	nt	-4.1	?
CCOC(=O)c1c(-c2ccc(OC)cc2)csc1NC(=O)CNCc1ccco1	5.01µM*	?	-13.4	5.62µM*	-2.7	?
Cc1cc(Br)ccc1NC(=O)Cn1nc(-c2cccs2)oc1=O	nt	nt	nt	nt	18.8	nt
Cc1nc2c(-c3ccccc3)c(C)nn2c(C)c1CCC(=O)NCc1ccc(Cl)cc1	nt	?	nt	nt	0.1	?
CN(C1CCCCC1)S(=O)(=O)c1ccc2c(c1)CCC(=O)N2	nt	-9.0%	13.0	nt	-0.3	-10.7%
COC(=O)c1ccc(COC(=O)c2cc3c(s2)CCC3)o1	nt	nt	nt	nt	0.6	nt
Cc1nnc(SCC(=O)c2ccc(F)c(F)c2)n1Cc1ccccc1	nt	nt	nt	nt	10.4	nt
O=C1OCCN1c1c(-c2ccccc2)c(N2CCOCC2)nc2ccccc12	nt	11.6µM*	16.4	nt	-2.0	14.6µM*
CCn1nnc(-c2ccccc2NS(=O)(=O)c2ccc(S(=O)(=O)N3CCCCCC3)cc2)n1	-1.3%	-6.1%	2.3	-9.6%	-2.6	-28.0%
CCN(Cc1ccc(Br)s1)C(=O)Cn1nnc(-c2cccc(Cl)c2)n1	nt	nt	nt	nt	0.4	nt
COC(=O)c1cn(CCOc2ccccc2OC)c2ccccc12	?	18.4µM*	-4.3	?	-1.6	14.6µM*
CC(C)C(=O)Nc1ccc(I)cc1Cl	nt	nt	nt	nt	5.7	nt
COC(=O)Oc1ccc2c(=O)c(Oc3cccc(C)c3)coc2c1	nt	nt	nt	nt	0.4	nt
CC(=O)N1CCc2cc(Br)cc(S(=O)(=O)CCC(=O)N3CCN(c4cccc(C)c4C)CC3)c21	nt	16.4µM*	nt	nt	-8.4	?
SMILES	RORg inh	TDP1 cell CPT	IL1B secr inh	VP16 counter	LDHA inh	TDP1 cell noCPT
COc1ccc(C=C2c3ccccc3C(=O)c3ccccc32)c(OC)c1	-20.7%	nt	nt	-3.0%	nt	nt
O=C(CCCN1C(=O)/C(=C/c2ccccc2Cl)SC1=S)N1CCCC1	8.91µM*	?	-65.6*	-2.0%	0.9	20.6µM*
N#CC1=C(N)OC2=C(CC/C2=C\c2ccccc2Cl)C1c1ccccc1Cl (stereo not drawn)	-39.5%	?	-68.0*	?	-3.1	20.6µM*
O=C(Cn1c(=O)sc2ccccc21)Nc1ccccc1	6.5%	25.9µM*	-7.0	16.2%	-2.3	20.6µM*
S=C(c1ccc(N2CCCC2)cc1)N1CCCCC1	8.91µM*	16.4µM*	-18.5	?	-1.5	18.4µM*
COCCN1CCC(CNCc2cn[nH]c2-c2ccc(C)c(C)c2)C1 (stereo not drawn)	-7.7%	-1.5%	?	-4.1%	-2.0	-7.6%
O=C(c1cccc(N2CCCC2=O)c1)N1CCN(c2cccc(Cl)c2)CC1	5.0%	?	4.0	-1.1%	0.5	3.26µM*
COc1ccc(Cn2nnnc2CN(Cc2cc3cc(C)ccc3[nH]c2=O)C2CCCC2)cc1	35.4%	11.6µM*	-61.2*	?	-0.5	11.2µM*
FC(F)(F)c1cccc(/C=C/c2nc3c(ccc4ccccc43)s2)c1	nt	nt	nt	nt	17.8	nt
CCOC(=O)c1sc(NC(=O)CNCc2ccccn2)c(C(=O)OCC)c1C	7.94µM*	?	10.3	?	-8.9	25.9µM*
Cc1nc2c(-c3ccccc3)c(C)nn2c(N)c1-c1ccccc1	?	20.6µM*	-18.1	?	-0.7	29.1µM*
Cc1cc2cc(NC(=O)c3cccc(C)c3C)ccc2[nH]1	nt	nt	nt	nt	-0.7	nt
COc1ccccc1-c1cc(C(=O)N/N=C/c2cccs2)c2ccccc2n1	4.47µM*	?	-3.2	5.62µM*	-1.8	?
COc1ccc(C2C(C#N)=C(N)Oc3c2oc(CO)cc3=O)cc1 (stereo not drawn)	20.1%	-13.1%	-5.5	-19.4%	-1.8	31.2%
N#CC1(NC(=O)CSc2nccn2C2CC2)CCCCC1	nt	nt	nt	nt	5.0	nt
CC[C@]12c3[nH]c4ccccc4c3CCN1C(=O)C(CC(=O)NC(C)(C)C)C[C@@H]2C(=O)N1CCN(C(=O)C2CC2)CC1 (stereo partly drawn)	nt	-6.2%	24.4	nt	-1.5	-11.7%
CCCC1=Nc2cc(C(=O)NCc3ccccc3)ccc2Sc2ccccc21	nt	4.11µM*	nt	nt	3.0	3.26µM*
CCCCCC(=O)NC(=S)Nc1cccc(C(C)=O)c1	2.82µM*	5.0%	-12.8	?	-2.6	-22.9%
CN(C)C1=NC(=O)/C(=C/c2ccc(-c3ccc(S(N)(=O)=O)cc3)o2)S1	-8.4%	nt	nt	-0.1%	nt	nt
